mHTT-CaM PPI inh = inhibitors of human mutant huntingtin-calmodulin interaction; P42858; AlphaScreen His-mHTT/GST-CaM binding, luminescence; inhibition, % at 15 µM; 190,000 tested, 3.6% active; AID 1671202;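 note: 0% = both proteins with DMSO and 100% = one protein alone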
Pf apPOL block = Pf-apPOL DNA polymerase inhibition; Recombinant Pf-apPOL, molecular beacon fluorescence, 1.5 h; 210,000 tested, 0.25% active; inhibition, % at 10 µM
Numbers without * were called inactive; x = no result given; + = active, no number; ! = not active in a repeat. The list is not random: actives were taken first. Their share in the collection is about 3.6%. Cut-off read from the data, not from the text of the source: active = inhibition above about 50%; inactive = the rest.

SMILES	mHTT-CaM PPI inh	Pf apPOL block
CCOc1cc(-c2ccc(O)c(O)c2)cc(=O)c2c(C)oc(C)c12	47	-3
COc1ccc(OC)c(-c2nc(NC(=O)c3ccc(C)cc3)sc2C)c1	43	-12
CSc1cccc(C(=O)N(CCn2cccn2)c2nc3c(Cl)cccc3s2)c1	100*	-5
Cc1ccc(-c2nc3ccccc3s2)cc1NC(=O)c1ccco1	0	-7
Cn1nc(C(=O)NCc2ccc(F)cc2)c2c1CCN(C(=O)c1ccccc1Cl)C2	55*	-7
CCOc1cc(/C=C2\NC(=O)NC2=O)cc(Cl)c1OCc1cccc(C(=O)O)c1	4	-2
C=C(C)CN(CC)C(=O)C1CCN(CC2CCCCC2)CC1	-3	-7
CN1c2ccccc2C(=O)NC12CCN(C(=O)c1cccc(Cl)c1)CC2	-20	3
Nc1ccccc1S(=O)(=O)Nc1cccc2cccnc12	100*	-19
CC1=C(C(=O)NCCCN2CCN(c3cc(C)ccc3C)CC2)C2(CCCCC2)OC1=O	12	0
COc1ccc(NC(=O)CCN2CCN(c3ccccc3)CC2)c(OC)c1	6	-8
O=C(Cc1c[nH]c2ccccc12)N(Cc1cccs1)C1(C(=O)NC2CCCCC2)CCCCC1	1	0
COc1ccc2c(c1)OC(=Cc1ccccc1OC)C2=O	-2	-6
OCCN(CCO)CC(O)Cn1c2ccc(Cl)cc2c2cc(Cl)ccc21 (stereo not drawn)	100*	0
COc1ccc(C2(CNS(=O)(=O)c3ccc(OC)c(Cl)c3)CCOCC2)cc1	-21	-5
CCOc1ccc(S(=O)(=O)N2CCC(CN3CCC(C)CC3)CC2)cc1	-8	0
O=[N+]([O-])c1ccc(N2CCN(c3nc(N4CCN(CCO)CC4)nc4ccccc34)CC2)cc1	34	0
Cc1ccc(CNC(=O)N2CCCC(OCc3nc(C)no3)C2)cc1 (stereo not drawn)	-19	-4
O=C(CSc1ccc2nnc(-c3ccccn3)n2n1)NCc1ccc2c(c1)OCO2	24	5
CC1=NN(c2cc(Cl)ccc2Cl)C(=O)/C1=C/c1cccn1-c1ccc(S(N)(=O)=O)cc1	63*	0
C(=C\c1ccco1)/c1nc2ccccc2[nH]1	49	-3
CC(=O)N(C(C)=O)c1ncc2c([nH]c3ccccc32)c1C#N	83*	-3
O=C1NN(c2ccc(Cl)c(Cl)c2)C(=O)/C1=C/c1ccc(-c2ccccc2C(=O)O)o1	51*	-1
Cc1ccc(-c2nc3ncccc3o2)cc1NC(=O)c1cccnc1Cl	2	0
COc1ccc(CC2(C)OC(c3cccs3)=NN2C(C)=O)cc1 (stereo not drawn)	-21	4
SMILES	mHTT-CaM PPI inh	Pf apPOL block
Cc1ccnc(NS(=O)(=O)c2ccc(C(C)(C)C)cc2)c1	100*	-2
CN(C)c1ccc(C2NC(C(=O)O)CS2)cc1Br (stereo not drawn)	-5	-3
Cc1ccc(C2=NNC3(CCCCC3)S2)cc1	-10	x
CC(=O)Nc1c2c(nn1-c1cccc(Cl)c1)CSC2	35	-7
Cc1ccc2c(c1)NC1(CCN(C(=O)c3ccc(Cl)cc3)CC1)c1cccn1-2	53*	-6
Cc1ccc(/C=C(\C#N)c2nc3ccc(C)cc3[nH]2)cc1	-12	1
Cc1cccc(CN2CCCCC2c2nc(-c3cccnc3)no2)c1 (stereo not drawn)	3	-1
O=C(Nc1ccccc1)N1CCc2[nH]cnc2C1c1ccncc1 (stereo not drawn)	1	1
Cc1cc2c(c(=O)o1)C(c1cccs1)C(C#N)=C(N)O2 (stereo not drawn)	-3	x
CCOc1cc(/C=C2/C(=O)N(c3ccc(C)c(C)c3)N=C2C)cc(I)c1O	72*	-16
CCOc1ccccc1NC(=O)c1c(NCc2sccc2C)sc2c1CCC2	41	-17
OCCN(Cc1ccccc1)CC(O)COCC12CC3CC(CC(C3)C1)C2 (stereo not drawn)	28	-5
Brc1ccc(CNc2ccc3c(c2)ncn3-c2ccccc2)cc1	95*	24
CC(=O)Nc1nc2ccc(Br)cc2s1	-3	0
COc1ccc(Cl)c2c1NC(c1ccc(F)cc1)C1CC=CC21 (stereo not drawn)	50*	6
O=C1C=CC(=NS(=O)(=O)c2ccc(Cl)cc2)c2ccccc21	98*	-2
N=C1S/C(=C\c2ccc(-c3ccc(F)cc3F)o2)C(=O)N1c1nccs1	5	0
CSc1ccccc1NC(=O)Cc1csc(NC(=O)c2ncccn2)n1	100*	-24
COc1ccc(OC)c(C2Oc3c(OC)cccc3C3CC(c4cccs4)=NN32)c1 (stereo not drawn)	2	-13
COc1ccc(OC)c(Nc2nc(-c3ccncc3)cs2)c1	6	-10
O=[N+]([O-])c1cccc(C2NCCC3(O)CCCCC23)c1 (stereo not drawn)	-13	0
Cc1nn(C)c(C)c1CCCN(C)C(=O)C1CCCN(c2cn[nH]c(=O)c2)C1 (stereo not drawn)	-4	-3
Nc1ccc2c(c1)C1C=CCC1C(c1ccc([N+](=O)[O-])cc1)N2 (stereo not drawn)	98*	-3
CCN(CC)C(=O)Sc1cccc2cccnc12	1	0
CCCCNC(=O)CC1N=C2c3ccccc3N=C(SCc3ccc([N+](=O)[O-])cc3)N2C1=O (stereo not drawn)	53*	-2
SMILES	mHTT-CaM PPI inh	Pf apPOL block
CN(C)c1ncncc1N1CCC(C(=O)Nc2ccc(Cl)cc2)CC1	-2	-7
O=C(NC1CC(=O)N(Cc2ccccc2)C1)c1ccc(F)cc1F (stereo not drawn)	-9	-3
COc1ccc(NC(=O)C2CCN(c3cc(=O)n(C)c(=O)n3C)CC2)cc1OC	39	0
CCc1ccc(CNC(=O)C2=C3CCCN3c3ccc(F)cc3S2(=O)=O)cc1	4	-9
Cc1ccsc1CCNS(=O)(=O)c1ccc2[nH]c3c(c2c1)CCCCC3	96*	-2
O=C(Nc1ccccn1)NC(c1ccccc1)C(Cl)(Cl)Cl (stereo not drawn)	-4	-1
COc1ccccc1CC(=O)Nc1ccc(OC)c(OC)c1	0	-9
CC(=O)NC(CCS(C)(=O)=O)C(=O)Nc1ccc(Br)cc1 (stereo not drawn)	1	-11
COc1ccc(C)cc1C1=C/C(=C\c2ccc(C)o2)C(=O)O1	61*	3
Cc1ccc(-n2nc3c(c2NC(=O)c2ccco2)CSC3)c(C)c1	52*	-10
O=C(c1cc(C(F)(F)F)cc(C(F)(F)F)c1)c1ccccc1C(=O)N1CCOCC1	x	-2
O=C(NC(c1ccccc1Cl)c1ccc2cccnc2c1O)c1ccccc1 (stereo not drawn)	73*	4
COc1ccc(C2CC(c3cc(OC)ccc3OC)n3ncnc3N2)cc1 (stereo not drawn)	17	-8
Cc1cccn2c(=O)c3cc(C(=O)NCc4cccnc4)c(=N)n(CCc4ccccc4)c3nc12	6	-2
COc1ccccc1C1=N/C(=C\c2ccccc2F)C(=O)O1	-5	-2
O=C(CSc1cn(Cc2ccc(F)cc2)c2ccccc12)Nc1ccc(F)cc1	20	1
CCc1cccc2c1NC(c1ccc(OC)c([N+](=O)[O-])c1)C1CC=CC21 (stereo not drawn)	59*	-7
Cc1[nH]nc(-c2ccc(OC(C)C)cc2O)c1Oc1ccccc1	67*	7
CN(C)c1ccc(NC(=O)c2ccc(Cn3cc([N+](=O)[O-])cn3)cc2)cc1	75*	-4
CCC(=O)c1ccc(N2CCN(C(=O)c3cc([N+](=O)[O-])ccc3N3CCCCC3)CC2)c(F)c1	12	16
C#CC1(O)CCC2C3CCc4cc(O)ccc4C3CCC21C (stereo not drawn)	0	1
CC(C)Oc1ccc(CNC(=O)C2CCCN(c3nnc4c(Cl)cccn34)C2)cc1 (stereo not drawn)	18	-6
